Data reported in PubChem BioAssay AID720597 (Broad Institute, 2013).
Results with a measured potency or affinity are listed apart. Active and inactive are the calls of the source.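 The calls were made as follows: active = fitted half-maximal dose no more than twice the top valid tested dose, for compounds that lower signal; inconclusive = fit invalid, or curve flat with activity between -70 and -30; inactive = potency past limit, curve flat within ±30, or signal increasing.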

The compounds below were run against NAD-dependent protein deacylase sirtuin-5, mitochondrial (Homo sapiens) (UniProt Q9NXA8) (assay: SIRT5 deacylase inhibitors, dose response, biochemical, fluorescence imaging, cherry-pick, set 6 (AID 720597;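 also: lower AMC signal can also come from blocking the trypsin step; 0% = median of neutral control wells and -100% = median of positive control wells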)). Conditions: Purified SirT5, succinyl-peptide-AMC/trypsin fluorescence; series mostly up to 15 µM; activity change, negative = inhibition: at the top concentration.
Chain of NAD-dependent protein deacylase sirtuin-5, mitochondrial (Homo sapiens) (Q9NXA8 whole entry, looked up): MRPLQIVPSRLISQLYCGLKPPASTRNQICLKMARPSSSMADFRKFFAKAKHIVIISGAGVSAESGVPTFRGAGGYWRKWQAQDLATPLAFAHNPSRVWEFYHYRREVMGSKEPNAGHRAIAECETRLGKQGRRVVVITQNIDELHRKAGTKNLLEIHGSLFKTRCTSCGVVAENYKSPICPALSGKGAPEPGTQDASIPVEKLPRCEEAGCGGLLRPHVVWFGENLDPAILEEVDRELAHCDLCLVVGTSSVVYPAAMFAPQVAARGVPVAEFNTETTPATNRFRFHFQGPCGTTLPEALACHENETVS

Activity change, negative = inhibition, inactive:
CN(C)C(=O)c1cccc(-c2ccc([C@@H]3[C@H](CO)N4C(=O)CN(C(=O)C5CC5)C[C@@H]34)cc2)c1 7.57%
CN(C)CC#Cc1ccc([C@@H]2[C@@H](CO)N3C(=O)CN(C(=O)c4cccc(F)c4)C[C@@H]23)cc1 -6.67% [at 16 µM]
C[C@H]1CN([C@@H](C)CO)S(=O)(=O)c2ccc(/C=C/c3ccccc3)cc2O[C@H]1CN(C)C(=O)c1ccc2c(c1)OCO2 -5.88%
CC(C)C#Cc1cnc2c(c1)C(=O)N([C@@H](C)CO)C[C@H](C)[C@@H](CN(C)C(=O)CN1CCOCC1)O2 11.3%
C[C@@H]1CN([C@H](C)CO)S(=O)(=O)c2ccc(C#Cc3cccc(F)c3)cc2O[C@@H]1CN(C)S(=O)(=O)c1ccccc1F 40.1%
C[C@@H]1CN([C@H](C)CO)C(=O)c2cc(NC(=O)CCC(F)(F)F)ccc2O[C@@H](C)CCCCO[C@@H]1CN(C)Cc1ccc(C(F)(F)F)cc1 -23.9%
COc1ccc(C#Cc2ccc3c(c2)[C@]2(C(=O)N3)[C@H](C(=O)N3CCN(c4ncccn4)CC3)[C@H]3C(=O)O[C@H](c4ccccc4)[C@H](c4ccccc4)N3[C@@H]2c2ccc(OCCO)cc2)cc1 11%
Cc1ccc(S(=O)(=O)Nc2ccc3c(c2)C(=O)N([C@@H](C)CO)C[C@H](C)[C@H](CN(C)Cc2ccc(C(F)(F)F)cc2)OCCCC[C@@H](C)O3)cc1 -7.33%
CC(C)CC#Cc1ccc2c(c1)O[C@@H](CN(C)S(=O)(=O)c1cccc(F)c1)[C@@H](C)CN([C@H](C)CO)S2(=O)=O -21%
Cc1cccc(-c2ccc([C@@H]3[C@@H](CO)N4C(=O)CN(S(=O)(=O)c5cccc(F)c5)C[C@@H]34)cc2)c1 5.16%
COc1ccc(-c2cnc3c(c2)C(=O)N([C@@H](C)CO)C[C@H](C)[C@@H](CN(C)Cc2ccc(C(=O)O)cc2)O3)cc1 -18.3%
C[C@H]1CN([C@@H](C)CO)C(=O)c2cccc(NC(=O)c3ccncc3)c2O[C@@H]1CN(C)S(C)(=O)=O 19.2%
CCCN(C[C@H]1[C@H](c2ccccc2)[C@@H](CO)N1C(C)=O)C(=O)NC(C)C 6.93% [at 16 µM]
O=S(=O)(c1ccc(F)cc1)N1CCCCN2[C@@H](CO)[C@H](c3ccc(-c4ccccc4F)cc3)[C@@H]2C1 -23.3%
C[C@H]1CN([C@@H](C)CO)C(=O)c2ccccc2-c2ccccc2CO[C@@H]1CN(C)Cc1ccc(C(F)(F)F)cc1 7.02%
Cc1ccc(S(=O)(=O)N(C)C[C@H]2OCCCC[C@H](C)Oc3ccc(NS(=O)(=O)c4ccccc4)cc3C(=O)N([C@H](C)CO)C[C@H]2C)cc1 -23.4%
C[C@@H]1CN([C@@H](C)CO)C(=O)c2cc(NC(=O)Cc3ccccc3)ccc2O[C@@H]1CN(C)Cc1ccc(Oc2ccccc2)cc1 44.1%
CNC[C@H]1Oc2c(NC(=O)c3ccc(-c4nccs4)cc3)cccc2C(=O)N([C@H](C)CO)C[C@H]1C -12.1%
COc1ccc(S(=O)(=O)Nc2ccc3c(c2)C(=O)N([C@H](C)CO)C[C@H](C)[C@H](CN(C)Cc2ccc(C(F)(F)F)cc2)OCCCC[C@@H](C)O3)cc1 6.62% [at 16 µM]
O=C(CCN1CCCCC1)N[C@@H]1CC[C@@H](CC(=O)N2CCC(Cc3ccccc3)CC2)O[C@@H]1CO -11.3%
C[C@H]1CN([C@@H](C)CO)C(=O)c2cc(-c3ccc(C#N)cc3)cnc2O[C@@H]1CN(C)C(=O)Nc1ccc(C(F)(F)F)cc1 -27.3%
CC(=O)N1[C@H](CO)[C@H](c2ccc(-c3ccncc3)cc2)[C@@H]1CNC(=O)CC1CC1 -8.06%
C[C@H]1CN([C@@H](C)CO)S(=O)(=O)c2ccc(/C=C/c3ccccc3)cc2O[C@H]1CN(C)C(=O)NC1CCCCC1 4.14%
Cc1ccc(S(=O)(=O)Nc2ccc3c(c2)CC(=O)N([C@@H](C)CO)C[C@@H](C)[C@H](CN(C)Cc2ccc(Oc4ccccc4)cc2)O3)cc1 -17%
C[C@@H]1CN([C@H](C)CO)C(=O)Cc2cc(NS(=O)(=O)c3ccc(Cl)cc3)ccc2O[C@H]1CN(C)Cc1ccc(Oc2ccccc2)cc1 2.87%
Cc1cccc(-c2ccc([C@H]3[C@H](CO)N4CCCCN(S(=O)(=O)c5cccc(C)c5)C[C@@H]34)cc2)c1 -30.5%
CNC[C@H]1Oc2ccc(NC(=O)Nc3ccc(F)cc3)cc2CC(=O)N([C@@H](C)CO)C[C@@H]1C 19.6%
COc1ccc(CN(C)C[C@H]2Oc3ccc(NS(=O)(=O)c4ccc(Cl)cc4)cc3CC(=O)N([C@@H](C)CO)C[C@@H]2C)cc1 -24.5%
Cc1cccc(-c2ccc([C@H]3[C@H]4CN(S(=O)(=O)c5cccc(F)c5)CC(=O)N4[C@H]3CO)cc2)c1 11.7%
